LmPK inhibitor: blocks Leishmania mexicana pyruvate kinase activity; Q27686; purified LmPK, Kinase-Glo ATP luminescence, 1 h; Potency, µM (titrated, usually from 57.5 µM), for the others: at the highest dose activity change, negative = inhibition, hits mostly inhibitors; 290,000 tested, 0.37% active; AID 1721; further: potency means the concentration at half of the fitted maximal effect; on the % scale 0 is the no-effect control and ±100 the full control effect
Target sequence (Q27686 whole entry, looked up): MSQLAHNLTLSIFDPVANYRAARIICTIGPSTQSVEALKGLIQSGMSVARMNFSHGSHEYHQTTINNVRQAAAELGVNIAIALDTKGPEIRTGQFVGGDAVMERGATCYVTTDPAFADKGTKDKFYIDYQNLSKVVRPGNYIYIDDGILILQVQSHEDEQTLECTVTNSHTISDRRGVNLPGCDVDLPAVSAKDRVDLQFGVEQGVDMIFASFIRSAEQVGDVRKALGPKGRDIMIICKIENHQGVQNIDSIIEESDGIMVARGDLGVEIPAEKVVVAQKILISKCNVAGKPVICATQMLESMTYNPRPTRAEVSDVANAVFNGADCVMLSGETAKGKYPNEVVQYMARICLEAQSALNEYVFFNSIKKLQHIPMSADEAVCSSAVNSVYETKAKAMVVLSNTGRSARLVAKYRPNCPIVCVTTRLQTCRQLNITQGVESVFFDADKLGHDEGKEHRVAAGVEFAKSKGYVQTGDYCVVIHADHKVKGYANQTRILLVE
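In 50 mM imidazole pH 7.2 with 7 mM MgCl2, LmPK (0.1 nM) turned over PEP (0.5 mM) and ADP (0.1 mM) for 1 h at room temperature. Luciferase read-out of ATP.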
NS1 function inh: influenza NS1 inhibition; 270,000 tested, 0.4% active; AID 2326; Potency, µM (highest dose often 46.1 µM), without a hit: at the highest dose activity, positive = more growth; calls by dose curve; further: potency means the concentration at half of the fitted maximal effect; actives are rising curves; nearly all actives have a fitted effect of over 50% in size
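Growth recovery, yeast-based: influenza A NS1 expressed in S. cerevisiae causes slow growth, and suppressors are detected by OD600. The parent strain without NS1 is used as positive control.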
Tb PYK inh: blocks Trypanosoma brucei pyruvate kinase; Q57TT1; TbPYK enzyme, Kinase-Glo Plus ATP luminescence, 45 min; Potency, µM (series often up to 76.8 µM), without a hit: at the highest dose activity, negative = inhibition, most hits filed as inhibitors; 410,000 tested, 0.12% active; further: potency means the concentration at half of the fitted maximal effect; on the % scale 0 is the no-effect control and ±100 the full control effect; nearly all actives have a fitted effect of over 50% in size
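Glycolytic pyruvate kinase of T. brucei was incubated with substrate, test compound and 130 uM ADP for 45 minutes at room temperature. Luminescent Kinase-Glo Plus signal was measured after 10 minutes.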
RE007 growth inh: less growth of the S. pombe RE007 Vpr strain; Potency, µM (titrated, usually from 92.2 µM), without a hit: top-dose activity change, negative = less growth, hits mostly inhibitors; 360,000 tested, 0.21% active; AID 651644; S. pombe RE007 Vpr strain, BacTiter-Glo ATP luminescence, 24 h; active means well fitted falling curve with a large enough effect; inconclusive means small, poorly fitted or top-dose-only effect; inactive means no such curve, though single readings can be large or run the other way; further: potency means the concentration at half of the fitted maximal effect; on the % scale 0 is the no-effect control and ±100 the full control effect; nearly all actives have a fitted effect of over 50% in size
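Fission yeast strain RE007, carrying one chromosomally integrated HIV-1 vpr copy, was seeded at OD 0.01 in PMG+AL medium with 23 nL pinned compound. After 24 h at 30 °C and 99% humidity, viability was read by BacTiter-Glo luminescence.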
AMA1 RON2 block: AMA1-RON2 (P. falciparum) interaction inhibition. Potency, µM (highest dose often 58.2 µM), for inactives: at the top dose activity change, negative = inhibition, actives largely listed as inhibitors. 360,000 tested, 0.2% active. AlphaScreen AMA1-biotinylated RON2 peptide binding;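 further: potency means the concentration at half of the fitted maximal effect; 0% = vehicle wells and -100% = peptide control; nearly all actives have a fitted effect of over 45% in size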
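AMA1 (3D7) with his tag at 25 nM final met compounds first, then biotinylated RON2 peptide at 25 nM; detection used donor plus acceptor beads, 10 µg/mL apiece, read by AlphaScreen after 30 min at room temperature.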
Flu NS1 inh: validation of influenza NS1 protein function inhibitors; shares compounds with NS1 function inh; AID 492980; activity change, negative = inhibition, % at 32.9 µM; influenza NS1 function cell assay, 15-point titration; 1,400 tested, under 10 active; calls by dose curve; further: 0% is about no effect
PR8 titer: influenza virus titer reduction, NS1 project; shares compounds with NS1 function inh; MDCK infected influenza A/PR/8/34, virus titer TCID50; hits give low values; virus titer (log TCID50), log10 TCID50 at 5 µM; 95 tested, 30% active; AID 504647; call rule not given here
Numbers without * were called inactive; [ ] = dose if it differs, or a comment. The list is not random: actives were taken first. Their share in the collection is about 0.92%. Unless noted, the call rests on the fitted dose curve; in most records, active means well fitted curve in the direction sought with a large enough effect; inconclusive means small, poorly fitted or top-dose-only effect, or another doubt; inactive means no such curve, though single readings can be large; an effect the other way counts as inactive or inconclusive.

How did Cc1ccccc1-n1nc(C(=O)O)c(C)c(C#N)c1=O do in these assays?
LmPK inhibitor: 4%; NS1 function inh: 2.8µM*; Tb PYK inh: -7%; RE007 growth inh: 38%; AMA1 RON2 block: 58%; Flu NS1 inh: 12

How did CCOC(=O)C1=C(C)N(CCCCCC(=O)O)C(=O)NC1c1ccccc1Cl (stereo unspecified) do in these assays?
LmPK inhibitor: 5%; NS1 function inh: inconclusive; Tb PYK inh: 2%; RE007 growth inh: 0%; AMA1 RON2 block: 4%; Flu NS1 inh: 14

How did C[C@@H]1CC2[C@@H]3C[C@H](F)C4=CC(=O)C(Cl)=C[C@]4(C)[C@@]3(F)[C@H](O)C[C@]2(C)[C@@]1(O)C(=O)CO (stereo partly specified) do in these assays?
Tb PYK inh: 0%

Results for CN1CCc2c(sc3c2c(=O)n(-c2ccccc2)c2nnc(SCc4ccc(Cl)cc4)n32)C1 ?
LmPK inhibitor: 3%; NS1 function inh: 13µM*; Tb PYK inh: inconclusive; RE007 growth inh: -4%; AMA1 RON2 block: -2%; Flu NS1 inh: 14

How did COc1ccc(NS(=O)(=O)c2ccc3nc(COc4cccc5ccccc45)[nH]c3c2)cc1 do in these assays?
LmPK inhibitor: 2%; NS1 function inh: 22µM*; Tb PYK inh: -17%; RE007 growth inh: -24%; AMA1 RON2 block: 21%; Flu NS1 inh: 8

Results for CCOC(=O)c1cc(S(=O)(=O)N2CCN(c3ccc(OC)cc3)CC2)[nH]n1 ?
Tb PYK inh: -4%

How did Cc1ccc2nc(NNC(=O)c3ccc(S(=O)(=O)N4CCc5ccccc5C4)cc3)sc2c1 do in these assays?
LmPK inhibitor: 3%; NS1 function inh: 10µM*; Tb PYK inh: -4%; RE007 growth inh: 3%; AMA1 RON2 block: 56%; Flu NS1 inh: inconclusive

How did CCN(CC)c1nn2c(=O)c(C(=O)NCc3cccc(C)c3)cnc2s1 do in these assays?
Tb PYK inh: 7%

Results for O=C(O)c1cc(NS(=O)(=O)c2ccc(NCc3ccccc3)c([N+](=O)[O-])c2)cc(C(=O)O)c1 ?
LmPK inhibitor: 16%; NS1 function inh: 14µM*; Tb PYK inh: 6%; RE007 growth inh: 9%; AMA1 RON2 block: -6%; Flu NS1 inh: 33

How did O=C(COc1ccccc1Cl)N1CCN(c2ccc([N+](=O)[O-])c(N3CCCCC3)c2)CC1 do in these assays?
LmPK inhibitor: 1%; NS1 function inh: inconclusive; Tb PYK inh: -1%; RE007 growth inh: 3%; AMA1 RON2 block: -7%; Flu NS1 inh: -17

What do the screens show for `CCc1nnc(NS(=O)(=O)c2ccc(NC(=O)c3cc(Cl)ccc3[N+](=O)[O-])cc2)s1`?
LmPK inhibitor: 1%; NS1 function inh: 11µM*; Tb PYK inh: 0%; RE007 growth inh: 1%; AMA1 RON2 block: 9%; Flu NS1 inh: 29; PR8 titer: 8.3

Results for Cc1ccc(CSc2nnc(-c3ccccc3N)c(=O)[nH]2)cc1 ?
LmPK inhibitor: 3%; NS1 function inh: 11µM*; Tb PYK inh: 3%; RE007 growth inh: inconclusive; AMA1 RON2 block: 14%; Flu NS1 inh: -35

How did Cc1ccc(-c2ccc(S(=O)(=O)N3CCN(C)CC3)cc2)cc1 do in these assays?
LmPK inhibitor: -3%; NS1 function inh: 11µM*; Tb PYK inh: -10%; RE007 growth inh: 3%; AMA1 RON2 block: -9%; Flu NS1 inh: -34

Results for COc1ccccc1N1CCN(C(=O)C2CCCN(S(=O)(=O)c3ccc4c(c3)CCCN4C(C)=O)C2)CC1 (stereo unspecified) ?
LmPK inhibitor: 6%; NS1 function inh: inconclusive; Tb PYK inh: -7%; RE007 growth inh: 6%; AMA1 RON2 block: 0%; Flu NS1 inh: -20

How did C=Cc1c(C)/c2[n-]/c1=C\c1[n-]c(c(CC)c1C)/C=c1\[n-]c3c(c1C)C(=O)C(C(=O)[O-])C=3c1[n-]c(c(C)c1CCC(=O)[O-])\C=2.[Cu].[Na+].[Na+] (stereo unspecified) do in these assays?
Tb PYK inh: -17%

What do the screens show for `c1ccc(-n2c(SCC3CCCCO3)nnc2-c2cccs2)cc1` (stereo unspecified)?
LmPK inhibitor: 1%; NS1 function inh: inconclusive; Tb PYK inh: 2%; RE007 growth inh: 8%; AMA1 RON2 block: -12%; Flu NS1 inh: inconclusive

Results for C[C@H]1c2cccc(O)c2C(O)=C2C(=O)[C@]3(O)C(O)=C(C(N)=O)C(=O)C(N(C)C)[C@@H]3[C@@H](O)C21 (stereo partly specified) ?
NS1 function inh: 7.1µM*; Flu NS1 inh: -11

Results for COc1ccc(NC(=S)N2CCCC2)cc1 ?
LmPK inhibitor: 2%; NS1 function inh: 6%; Tb PYK inh: -22%; RE007 growth inh: -1%; AMA1 RON2 block: -4%[2.32 µM]

Results for O=[As](O)(O)c1ccc(N=Nc2ccc(O)cc2)cc1 ?
LmPK inhibitor: -7%; NS1 function inh: -3%; Tb PYK inh: -2%; AMA1 RON2 block: -6%

How did O=C(CCN1CCOCC1)NCC(=O)Nc1ccc(Br)cc1C(=O)c1ccccc1 do in these assays?
LmPK inhibitor: -2%; NS1 function inh: -1%; Tb PYK inh: -4%; RE007 growth inh: 20%; AMA1 RON2 block: -7%

Results for C/C=C(/C)C(=O)O[C@H]1C(C)=C2C([C@@H]1OC(=O)CCCCCCC)[C@@](C)(OC(C)=O)C[C@@H](OC(=O)CCC)[C@@]1(O)[C@H]2OC(=O)[C@@]1(C)O (stereo partly specified) ?
NS1 function inh: 8.9µM*; Flu NS1 inh: 36

What do the screens show for `CCn1c(-c2ccc(Cl)cc2)n[nH]c1=S`?
LmPK inhibitor: inconclusive; NS1 function inh: -15%; Tb PYK inh: inconclusive; RE007 growth inh: -9%; AMA1 RON2 block: 36%

What do the screens show for `COC(=O)CN1C(=S)N(Cc2ccccc2)C(=O)C1CC(=O)Nc1ccc(Br)cc1` (stereo unspecified)?
LmPK inhibitor: 3%; NS1 function inh: 11µM*; Tb PYK inh: 1%; RE007 growth inh: 22%; AMA1 RON2 block: -5%; Flu NS1 inh: -31

How did CCCn1c(/N=C/c2ccccc2O)nc2ccccc21 do in these assays?
LmPK inhibitor: -4%; NS1 function inh: -3%; Tb PYK inh: -1%; RE007 growth inh: -9%; AMA1 RON2 block: 0%

Results for Cc1ccc(NCC(=O)c2ccc([N+](=O)[O-])cc2)cc1 ?
LmPK inhibitor: -5%; Tb PYK inh: -8%; RE007 growth inh: -18%; AMA1 RON2 block: -26%

How did COc1ccc(/C=C(/NC(=O)c2ccc(OC)cc2)C(=O)NCCc2c[nH]c3ccccc23)cc1 do in these assays?
LmPK inhibitor: 2%; NS1 function inh: inconclusive; Tb PYK inh: 5%; RE007 growth inh: 8%; AMA1 RON2 block: 2%
